Assay in all cases: NCI-60 one-dose screen, 48 h (100 = growth as untreated, 0 = no growth, -100 = all killed)
Holding throughout (settings): 10 µM unless noted

In assay [1] the test system is SR leukemia.
Assay [2] has as its system RPMI-8226 leukemia.
In assay [3] the test system is OVCAR-8 ovarian.
Assay [4] has as its system OVCAR-5 ovarian.
The test system of assay [5] is OVCAR-4 ovarian.
Assay [6] deals with SK-OV-3 ovarian.
Assay [7] deals with HS 578T breast.
Assay [8] relates to NCI/ADR-RES ovarian.
Assay [9] relates to OVCAR-3 ovarian.
Assay [10] concerns IGROV1 ovarian.

This is part of a sample that, as a whole, favours compounds with a hit. Of some 83,000 tested, about 20% had one in any assay.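 A percent growth of 40 corresponds to 60% growth inhibition; 0 means no net growth; -100 means all cells died. Active threshold: below 10.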 Values without a mark were called inactive. The source made the active and inactive calls.

Here are results for 15 compounds from PubChem BioAssay (NCI).

`Cc1csc(/N=C(N)/N=C(\N)c2cccc(C#N)c2)n1`: the growth in [1] was 30.2%; in assay [2], 87.8%; in assay [3] it was 85.8%; in assay [4] it was 106%; in assay [5], 97.2%; in [6] it was 76.3%. Also, the growth was 83.1% in assay [7] and 58.3% in assay [8].

In the case of `CN1CCN(c2ccc(Nc3nc(NCCCNS(=O)(=O)c4cccc5ccccc45)c4sccc4n3)cc2)CC1`, the growth in [1] was 4.12% (active); in [2], -2.5% (active); in assay [3], 5.7% (active); in assay [4], 10.8%; in assay [5], -35.6% (active); in [6] it was -18% (active). Also, the values for the growth in assay [9], in [7] and in assay [8] were -62.7% (active), -25% (active) and 13.5%, respectively.

Consider `CC[C@]12CC(C(=O)OC)=C3Nc4ccccc4[C@@]34CCN(C14)[C@@H]1c3cc4c(cc3O[C@@H]1[C@H]2O)NC1=C(C(=O)OC)C[C@@]2(CC)C3N(CC[C@@]143)C[C@H]1O[C@H]12` (some centres undefined), for which the growth in [1] was 6.59% (active); in assay [2], -3% (active); in assay [3] it was 24.4%; in [4] it was 38.6%; in assay [5] it was 33.2%; in [6] it was 27.9%. Also, the results for the growth in assay [7] and in assay [8] were 12.2% and 1.07% (active), respectively.

In the case of `C=C1CCc2nc(SCC(=O)O)ccc2N1`, the growth is 115% in assay [1]; 114% in [2]; 105% in assay [3]; 97.1% in assay [4]; 104% in assay [5]; 98.8% in [6]. Moreover, the growth in [9] is 117%; in assay [7], 101%; in assay [8], 98.8%.

Regarding `Cc1csc(/N=C(N)/N=C(\N)c2cccs2)n1`, the growth in [1] is 99%; in assay [2], 101%; in assay [3], 101%; in assay [4], 115%; in assay [5] it was 105%; in assay [6], 92.3%. In addition, the growth in [7] is 107%; in assay [8], 108%.

As for `O=C(COc1ccc(/C=C2\C(=O)Nc3ccc(F)cc32)cc1)Nc1ccccc1`, the growth in [1] was 86.1%; in [2] it was 103%; in [3], 98.7%; in assay [4] it was 95.8%; in [5], 100%; in assay [6] it was 96.9%. Besides, the values for the growth in [7] and in assay [8] were 105% and 101%, respectively.

As to `Brc1cc(-c2cc(-c3ccc4c(c3)OCCO4)[nH]n2)cs1`, the growth is 14.2% in assay [1]; 29.9% in assay [2]; 51.8% in [3]; 75.8% in [4]; 83.5% in [5]; 62.5% in assay [6]. Further, the growth was 61.1% in assay [7] and 17.4% in assay [8].

As to `O=C1[C@H]2Cc3c([nH]c4ccccc34)[C@H](c3ccc(Br)cc3)N2C(=O)CN1C1CCN(CC2CCCCC2)CC1`, the growth in assay [1] was -12.7% (active); in [2] it was 43.2%; in assay [3], 85.4%; in assay [4], 106%; in [5] it was 82.7%; in [6], 87.9%. For the same compound, the values for the growth in assay [10] and in [8] were 82.2% and 75.2%, respectively.

As to `CN(C)S(=O)(=O)c1ccc(-c2nc(C(Cl)Cl)nc3cc(-c4ccc(F)cc4)nn23)cc1`, the growth was 8.24% (active) in [1]; 7.75% (active) in [2]; 2.7% (active) in assay [3]; 18.3% in assay [4]; 21.1% in assay [5]; 0.219% (active) in assay [6]. The growth in [9] is 8.15% (active); in assay [7], 20.3%; in assay [8] it was 3.66% (active).

With `NC(=O)c1c(NC(=O)c2ccc(C(F)(F)F)cc2)sc2c1CCC(=O)C2`, the growth in assay [1] is 1.33% (active); in assay [2], -30.3% (active); in assay [3], 9.01% (active); in assay [4] it was 9.87% (active); in [5], -66.9% (active); in [6] it was 37.5%. Besides, the growth in [9] was -17.2% (active); in assay [7] it was 19.4%; in assay [8] it was 0.891% (active).

For `O=C(/C=C/c1ccccc1Cl)Nc1ncc(Cc2cc(Cl)ccc2Cl)s1`, the growth was 14.3% in assay [1]; 19.7% in assay [2]; 36.9% in [3]; 56% in [4]; 53.8% in assay [5]; 43.7% in [6]. For the same compound, the growth in assay [10] is 19.4%; in [8] it was 17.9%.

Consider `Brc1cccc(-c2cc(-c3cnc4c(c3)OCCO4)n[nH]2)c1`, for which the growth in assay [1] was 13.4%; in assay [2], 26.2%; in [3] it was 46.4%; in assay [4] it was 72.3%; in assay [5], 82.5%; in assay [6], 77.1%. Moreover, the growth was 76.1% in assay [7] and 10.9% in assay [8].

For `C/C(CC1(O)C(=O)Nc2ccccc21)=N\O` (centres undefined), the growth in assay [1] was 100%; in [2] it was 100%; in assay [3], 101%; in assay [4], 99.2%; in [5], 95.1%; in assay [6] it was 108%. For the same compound, the growth in [9] was 106%; in assay [7] it was 97.4%; in assay [8] it was 95.9%.

Take `CNC(=O)Nc1ccc(Nc2cc(-c3ccc(-n4cccn4)cc3)[nH]n2)c(C)c1`: the growth in assay [1] was 89%; in assay [2] it was 93.3%; in assay [3], 102%; in assay [4], 111%; in assay [5], 102%; in [6] it was 107%. In assay [7], the growth is 116%.

Turning to `CCOC(=O)Nc1ccc2c(ccn2C(=O)c2cccc(F)c2)c1`, the growth in assay [1] was 16.8%; in assay [2], 24.6%; in [3] it was 43.9%; in assay [4], 60.5%; in assay [5] it was 68.8%; in [6] it was 55.3%. The growth in assay [7] was 39.1%; in assay [8], 19.8%.
